Results from PubChem BioAssay (NCI).
About 83,000 compounds went through this panel and 20% of them were active in at least one assay; those are over-represented in the sample as a whole.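 Testing used 96-well plates and a 48-hour single-concentration exposure. Example: -40 means 40% of the starting cells died.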 Values without a mark were called inactive. Calls of active or inactive are those of the source. Rule for the calls: active = growth percent below 10; inactive = the rest.

Experiments:
Assay in all cases: NCI-60 one-dose screen, 48 h (100 = growth as untreated, 0 = no growth, -100 = all killed)
Settings in all cases: 10 µM unless noted
DU-145 prostate = test system: DU-145 prostate
K-562 leukemia = test system: K-562 leukemia
MALME-3M melanoma = test system: MALME-3M melanoma
MDA-MB-231 breast = test system: MDA-MB-231 breast
RXF 393 renal = test system: RXF 393 renal
SF-268 CNS = test system: SF-268 CNS
SF-295 CNS = test system: SF-295 CNS
SF-539 CNS = test system: SF-539 CNS
UACC-257 melanoma = test system: UACC-257 melanoma
M14 melanoma = test system: M14 melanoma
HCT-15 colon = test system: HCT-15 colon
HT29 colon = test system: HT29 colon
SNB-75 CNS = test system: SNB-75 CNS
SNB-19 CNS = test system: SNB-19 CNS
U251 CNS = test system: U251 CNS
PC-3 prostate = test system: PC-3 prostate
SK-MEL-5 melanoma = test system: SK-MEL-5 melanoma
UACC-62 melanoma = test system: UACC-62 melanoma
LOX IMVI melanoma = test system: LOX IMVI melanoma
SK-MEL-28 melanoma = test system: SK-MEL-28 melanoma

SMILES	growth (DU-145 prostate)	growth (K-562 leukemia)	growth (MALME-3M melanoma)	growth (MDA-MB-231 breast)	growth (RXF 393 renal)	growth (SF-268 CNS)	growth (SF-295 CNS)	growth (SF-539 CNS)	growth (UACC-257 melanoma)	growth (M14 melanoma)	growth (HCT-15 colon)	growth (HT29 colon)	growth (SNB-75 CNS)	growth (SNB-19 CNS)	growth (U251 CNS)	growth (PC-3 prostate)	growth (SK-MEL-5 melanoma)	growth (UACC-62 melanoma)	growth (LOX IMVI melanoma)	growth (SK-MEL-28 melanoma)
O=C1N/C(=N/N=C(c2ccccc2)c2ccccc2)S/C1=C\c1ccc(Br)cc1	107%	89.6%	97.7%	94.6%	107%	99.3%	96.1%	110%	83.5%	91.8%	97.8%	81.8%	101%	100%	91.3%	89.8%	97.2%	79.8%	98.5%	112%
CCOC(=O)c1cc(C(=O)c2cc(OC)cc(OC)c2)n2ncccc12	37.4%	17.8%	47.1%	54.5%	35.9%	44.3%	28.2%	20%	37.6%	-15.7% (active)	21.5%	7.23% (active)	23.5%	47.1%	24.7%	36.2%	26%	26.2%	39.7%	71.2%
CCCCC1=C(Br)C(=O)c2ncccc2C1=O	103%	30.2%	101%	77.6%	98.3%	95.5%	106%	94.5%	92.6%	98.2%	100%	104%	91.9%	97.9%	95.5%	90%	90.3%	93.4%	94.6%	115%
CN1CCN(Cc2ccc(NC(=O)c3cncc(C#Cc4c(N)ncc5c(F)cccc45)c3)cc2C(F)(F)F)CC1	-90.3% (active)	-66.9% (active)	-74.3% (active)	-89.6% (active)	-91.5% (active)	-63.6% (active)	-70.6% (active)	-95.4% (active)	-73% (active)	-66% (active)	-83.7% (active)	-77.1% (active)	-81% (active)	-97% (active)	-88.4% (active)	-69.2% (active)	-87.2% (active)	-93.3% (active)	-96.1% (active)	-86.5% (active)
COc1cc2c(c(OC)c1OC)CCC(c1cccc(NC(=O)c3cccc(Cl)c3)c1)O2 (stereo unspecified)	102%	72%	86.6%	88%	96%	90.6%	74.4%	103%	94.2%	86.6%	83.6%	73.7%	85.6%	91.8%	91.1%	66.6%	79.6%	68.1%	96.2%	92.1%
O=C1CCC(C(=O)N/N=C/c2ccc([N+](=O)[O-])cc2)N1 (stereo unspecified)	103%	103%	101%	109%	111%	96.7%	99.7%	93.7%	106%	104%	98.9%	104%	75.4%	99.9%	102%	95.3%	104%	100%	–	111%
COc1cc2c(c(OC)c1OC)CCC(c1cccc(C(=O)Nc3ccccc3Br)c1)O2 (stereo unspecified)	86.7%	71.5%	89.6%	83.3%	91.8%	87.1%	94.9%	83.1%	90.7%	67.4%	92%	82.4%	65.8%	90.1%	90.7%	76.1%	86.3%	66.2%	90.2%	94.6%
CO[C@]12C=C/C(=C(/C(=O)OCc3cccnc3)C(=O)CCCCCCCC[C@]3(OC)C=C/C(=C(/C(=O)OCc4cccnc4)C(=O)CCCCCCCC1)O3)O2	-95.3% (active)	0.254% (active)	-38.4% (active)	-38.3% (active)	-75.4% (active)	-72.1% (active)	-79.1% (active)	-55.2% (active)	-43.2% (active)	-47% (active)	-78.5% (active)	-32.3% (active)	-79.6% (active)	-90.5% (active)	-64.2% (active)	-51.6% (active)	-92.9% (active)	-82.5% (active)	–	-86.3% (active)
Cc1c(C(=O)C(SC(=S)N2CCOCC2)SC(=S)N2CCOCC2)nnn1-c1ccc([N+](=O)[O-])cc1	109%	74.7%	93.7%	101%	105%	104%	96.5%	101%	93.2%	89.8%	89.3%	92.3%	94.2%	96.3%	95.3%	96.1%	107%	88%	108%	103%
O=c1c2cccc3c(N4CCOCC4)ccc(c32)c2nc3ccccc3n12	109%	80%	97.7%	82%	131%	109%	86.3%	90.5%	96.2%	104%	81%	93.7%	79.1%	95.8%	90.7%	99.9%	73.4%	62.1%	84.8%	107%
COc1ccc(/C=N/NC(=O)Cn2nnc3ccccc32)cc1	117%	93%	103%	107%	93.7%	85.5%	103%	105%	95.2%	109%	104%	105%	90.6%	101%	102%	95.9%	110%	84.6%	106%	102%
O=C(Nc1ccccc1)Nc1ccccc1CNc1nc(Nc2ccc(OCCN3CCCC3)cc2)ncc1Cl	88%	7.08% (active)	71.2%	41.9%	33.7%	72.5%	73.3%	31%	75.3%	61.2%	41.4%	13.8%	90%	70.6%	38.7%	76.1%	57.2%	86.1%	–	78.5%
O=CN1N=C(c2cccc(Nc3ccncc3)c2)CC1c1ccc2c(c1)OCO2 (stereo unspecified)	104%	64.7%	86.7%	103%	100%	91.9%	91.9%	95.3%	80.1%	96.4%	95.7%	69.8%	88.4%	99.7%	94.8%	84.9%	91.8%	99.6%	–	97.7%
Cn1ccnc1C(=O)/C=C/c1ccc(C(=O)Nc2ccccc2F)cc1	20.7%	12.6%	54.7%	-2.25% (active)	16.4%	24.7%	6.25% (active)	-8.53% (active)	66.7%	8.56% (active)	14.2%	10.9%	56.2%	21.1%	10.5%	25.1%	83.7%	37.3%	-41.1% (active)	59.2%
CN1CCN(Cc2ccc(NC(=O)c3cncc(C#Cc4c(N)ncc5ccccc45)c3)cc2C(F)(F)F)CC1	-95.6% (active)	-37% (active)	-84.8% (active)	-88.7% (active)	-97% (active)	-65.1% (active)	-59.9% (active)	-97% (active)	-72.2% (active)	-73.9% (active)	-71.7% (active)	-70.1% (active)	-94.4% (active)	-82% (active)	-98.7% (active)	-57.8% (active)	-91.9% (active)	-93.8% (active)	-94.3% (active)	-83.2% (active)
